# Measured values taken from PubChem BioAssay AID588342 (National Center for Advancing Translational Sciences (NCATS), 2011).
# In all, about 360,000 compounds went through this assay and about 25,000 (6.9%) were called active. Roughly 9% stayed inconclusive and do not appear here. The call rests on the fitted dose curve; in most records, active means well fitted inhibition curve with a large enough effect; inconclusive means small, poorly fitted or top-dose-only effect; inactive means flat fitted curve, though single readings scatter. For the sample, actives were picked, then their nearest neighbours and some compounds at random.
# Molecular target: Luciferin 4-monooxygenase (Photinus pyralis) (UniProt P08659)
# Assay: qHTS profiling assay for firefly luciferase inhibitor/activator using purifed enzyme and Km concentrations of substrates (counterscreen for miR-21 project); further: nearly all actives have a fitted effect of over 55% in size;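 on activity change, negative = inhibition: plate controls were vehicle for no effect and reference inhibitor for full effect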
# Details: purified FLuc, luminescence inhibition; series mostly up to 57.5 µM; activity change, negative = inhibition: at the top concentration
# Procedure, shortened: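 Purified P. pyralis luciferase, 10 nM final, with Km-level 10 uM D-luciferin and 10 uM ATP in 50 mM Tris acetate pH 7.5, 10 mM Mg acetate, 0.01% Tween-20, 0.05% BSA; 6-point qHTS titration about 60 µM downward; luminescence read.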
# Potency means the concentration at half of the fitted maximal effect.
# Chain of Luciferin 4-monooxygenase (Photinus pyralis) (P08659 whole entry, looked up): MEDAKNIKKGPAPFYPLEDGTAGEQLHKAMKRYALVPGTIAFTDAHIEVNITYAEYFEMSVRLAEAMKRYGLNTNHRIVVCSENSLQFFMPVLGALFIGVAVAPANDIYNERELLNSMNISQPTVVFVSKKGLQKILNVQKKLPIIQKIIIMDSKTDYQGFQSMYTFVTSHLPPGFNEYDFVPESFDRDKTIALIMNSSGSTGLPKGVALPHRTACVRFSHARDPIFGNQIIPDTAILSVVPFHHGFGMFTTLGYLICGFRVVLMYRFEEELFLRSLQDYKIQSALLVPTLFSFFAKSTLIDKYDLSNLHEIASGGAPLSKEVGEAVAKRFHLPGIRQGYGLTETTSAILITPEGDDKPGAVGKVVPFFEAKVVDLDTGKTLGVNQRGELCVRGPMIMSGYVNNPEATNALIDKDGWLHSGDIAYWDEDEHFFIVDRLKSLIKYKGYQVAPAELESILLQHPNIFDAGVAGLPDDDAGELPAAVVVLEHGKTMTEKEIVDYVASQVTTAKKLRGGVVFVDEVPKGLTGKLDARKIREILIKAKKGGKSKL
Structure (SMILES),"activity change, negative = inhibition",Potency
COc1ccc(C(=O)N/N=C(\C)CC(=O)Nc2ccc(Cl)cn2)cc1,-14.9% (inactive),
Cc1ccc2c(=O)c(C(=O)c3ccc(Cl)cc3)cn(CC(=O)NC3CCCCC3)c2n1,-2.08% (inactive),
O=C(c1ccc(S(=O)(=O)N2CCOCC2)cc1)N1CCN(c2ccccc2)CC1,11.8% (inactive),
COc1ccc(Cl)cc1NC(=O)CSc1nc2ccccc2c2nc(-c3ccccc3)nn12,-0.248% (inactive),
Cc1ccc(Cl)cc1NC(=O)CCS(=O)(=O)c1ccc(Br)s1,-5.76% (inactive),
O=C(NNC1=NCCC1)c1cccc(S(=O)(=O)N2CCCCC2)c1,-1.3% (inactive),
O=C(Nc1ccccc1N1CCN(c2ccccc2)CC1)c1cccc(F)c1,-0.474% (inactive),
Cc1ccc(S(=O)(=O)n2nc(-c3ccc(Cl)cc3)nc2NCc2ccccc2)cc1,-1.94% (inactive),
Cc1ccc(Cl)cc1N1CCN(S(=O)(=O)c2cc3[nH]c(=O)c(=O)[nH]c3cc2C)CC1,-6.22% (inactive),
CC1(C(=O)OCC(=O)Nc2ncc(Cl)cc2Cl)CC1(Cl)Cl (configuration not stated),-4.62% (inactive),
N#Cc1cccc(NC(=O)C2CCCN(C(=O)c3ccc(Cl)cc3)C2)c1 (configuration not stated),-1.14% (inactive),
CCn1cc2nc(SCc3ccccc3Cl)n(CCc3ccccc3)c(=O)c2n1,-10.6% (inactive),
Cc1ccc(C(=O)NCCc2nnc(SCC(=O)Nc3cccc(C(=O)O)c3)n2C)cc1,,10.7 µM (active)
COC(=O)c1ccc(Cn2c(SCC(=O)N(C)c3ccccc3)nc3ccccc32)cc1,-16.2% (inactive),
COC(=O)c1ccc(NS(=O)(=O)c2cc3c4c(c2)C(C)C(=O)N4CCC3)cc1 (configuration not stated),-0.997% (inactive),
CCOC(=O)c1cccc(NC(=O)CCOc2ccccc2)c1,-10.1% (inactive),
COc1cccc(Nc2nnc(SCC(=O)N3CC(=O)Nc4ccccc43)s2)c1,,21.3 µM (active)
CCC(C)Cn1c(O)cc2nn(-c3nc4ccccc4s3)c(=O)c-2c1C (configuration not stated),,0.301 µM (active)
CCc1cccc(CC)c1NC(=O)COc1ccccc1C(=O)c1cc(C#N)c(=O)n(C2CCCCC2)c1,0.626% (inactive),
CCOC(=O)C(=O)Nc1nc(-c2ccccc2)c(CC)s1,3.83% (inactive),
Cc1ccc(C)c(C(C)NC(=O)C2CCCO2)c1 (configuration not stated),-0.0636% (inactive),
CCc1ccc(CN(C)C(C)C(=O)Nc2ccc(S(=O)(=O)N3CCCC3)cc2)cc1 (configuration not stated),2.76% (inactive),
Cc1cc(C)cc(NC(=O)C2CCCN2S(=O)(=O)c2cccc3cccnc23)c1 (configuration not stated),3.8% (inactive),
O=C(Nc1ccc2c(c1)OCCO2)c1ccoc1,,21.3 µM (active)
O=C(c1ccncc1)N1CCN(c2ccc3ccccc3n2)CC1,4.69% (inactive),
O=C(/C=C/Sc1ncn[nH]1)c1ccc(Cl)cc1,,1.9 µM (active)
O=C(O)c1ccc2c(c1)N(Cc1ccc(F)cc1)C(=O)c1ccccc1S2=O (configuration not stated),-16.8% (inactive),
